# Measured values taken from PubChem BioAssay.
# Active and inactive are the calls of the source. Rule as the data show it, unless noted: active = inhibition above about 80%; inactive = the rest.
# What was measured:
# [1] = growth inhibition, single agent or in combination, cell-based, chromothripsis tumors, cisplatin or BGB combos (AID 1671449); conditions: LFS_MB_P medulloblastoma cells;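 also: cells exposed for 96 hours; 0% = vehicle DMSO and 100% = killing by high DMSO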
# [2] = growth inhibition, single agent and combos, cell-based, chromothripsis tumors, cisplatin or BGB combos (AID 1671450); conditions: HDN33 neuroblastoma cells, stronger effect = higher value;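 also: cells exposed to compound for four days; 0% = vehicle DMSO and 100% = cell killing by high DMSO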
# [3] = growth inhibition, single agents and combos, ICB984, cell-based, cisplatin or BGB combos, synergistic combos for chromothripsis tumors (AID 1671451; call rule not given here;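 also: cells exposed for 96 hours before readout; 0% = vehicle DMSO and 100% = killing by high DMSO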); conditions: ICB984 medulloblastoma cells, drug combinations, stronger effect = higher value
# [4] = growth inhibition, single agents and combos, LFS_MB_1R, cell-based, cisplatin or BGB combos, synergistic combos for chromothripsis tumors (AID 1671452); conditions: LFS_MB_1R medulloblastoma cells, stronger effect = higher value;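 also: cells exposed for 96 hours before readout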
# [5] = growth inhibition, single agents and combos, HTB85, cell-based, BGB or cisplatin IC20 combos, synergistic combos for chromothripsis tumors (AID 1671453); conditions: HTB85 osteosarcoma cells, drug combinations, stronger effect = higher value;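 also: cells exposed for 96 hours before readout; 0% = vehicle DMSO and 100% = high DMSO killing control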
# [6] = growth inhibition, single agents and combos, CRL2098, cell-based, BGB or cisplatin IC20 combos, synergistic combos for chromothripsis tumors (AID 1671454); conditions: CRL2098 osteosarcoma cells, drug combinations, stronger effect = higher value;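 also: cells exposed for 96 h before readout; 0% = vehicle DMSO and 100% = killing by high DMSO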
# [7] = growth inhibition, single agents and combos, HD-MB03, cell-based, BGB or cisplatin IC20 combos, synergistic combos for chromothripsis tumors (AID 1671455; in the data active = inhibition above about 83%;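 also: 0% = vehicle DMSO and 100% = high DMSO as cytotoxic control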); conditions: HD-MB03 medulloblastoma cells, stronger effect = higher value
# [8] = growth inhibition, single agents and combos, UWB1.289, cell-based, BGB or cisplatin combos, synergistic combos for chromothripsis tumors (AID 1671456); conditions: UWB1.289 ovarian carcinoma cells, stronger effect = higher value;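 also: cells exposed to compound for four days; 0% = vehicle DMSO and 100% = killing by high DMSO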
# [9] = growth inhibition, single agents and combos, LFS_MB_2R, cell-based, cisplatin combos, synergistic combos for chromothripsis tumors (AID 1671457); conditions: LFS_MB_2R medulloblastoma cells, stronger effect = higher value;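 also: cells exposed to compound for four days before readout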
# [10] = growth inhibition, MDA-MB-436, cell-based, BGB or cisplatin combos, synergistic combos for chromothripsis tumors (AID 1671458; call rule not given here;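 also: cells exposed for 96 hours; 0% = vehicle DMSO and 100% = killing by high DMSO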); conditions: MDA-MB-436 breast carcinoma growth inhibition, drug combinations, stronger effect = higher value
# [11] = UWB1.289_BRCA1 ovarian cancer growth, cell-based, BGB or cisplatin combinations (AID 1671459); conditions: UWB1.289 BRCA1 ovarian carcinoma, drug combinations, stronger effect = higher value
# [12] = drug combination toxicity in non-malignant astrocytes – cell-based, BGB or cisplatin IC20 combos, cytotoxicity control for chromothriptic childhood tumor combination screen (AID 1671460); conditions: Human astrocytes, viability inhibition, drug combinations, at 0.5 µM, stronger effect = higher value;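 also: cells exposed to compounds for 96 hours before viability readout; 0% = vehicle and 100% = killing control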
# [13] = BT084 cell growth, single and combined drugs, ICGC_MB145, cisplatin and BGB IC40 combos (AID 1671461); conditions: BT084 medulloblastoma cells, drug combinations, stronger effect = higher value;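 also: cells exposed to drugs for 96 hours; 0% = vehicle DMSO and 100% = high DMSO full killing control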
# [14] = RCMB18 cell growth, single agent and combined, cisplatin and BGB IC40 combos (AID 1671462); conditions: RCMB18 medulloblastoma cells, stronger effect = higher value;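 also: cells exposed to compound for four days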
# [15] = CRL1545 cell growth, single agent and combined, cisplatin and BGB IC20 combos (AID 1671464); conditions: CRL1545 osteosarcoma cells, stronger effect = higher value;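 also: cells exposed to compound for 96 hours before readout; 0% = vehicle DMSO and 100% = high DMSO killing control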
# [16] = measured here: combination with BGB IC40, at 0.05 µM
# [17] = measured here: with BGB IC20 combination, at 0.5 µM
# [18] = measured here: with cisplatin IC20 combination, at 0.5 µM
# [19] = measured here: combination with cisplatin, at 0.5 µM
# [20] = measured here: combination with cisplatin, at 5 µM
structure (smiles),measurement,setting,value
CCC(C)C(=O)OC1CC(C)C=C2C=CC(C)C(CCC3CC(O)CC(=O)O3)C21 (stereo not drawn),inhibition,"[1]; at 0.5 µM, stronger effect = higher value",-40.1% (inactive)
same,inhibition,"[1]; measured here: combination with BGB IC20, at 0.005 µM",-11.8%
same,inhibition,"[1]; measured here: combination with BGB IC40, at 0.005 µM",-21.9%
same,inhibition,[1]; [16],-1.78%
same,inhibition,"[1]; measured here: combination with cisplatin, at 0.5 µM, stronger effect = higher value",-46.1%
same,inhibition,"[1]; measured here: combination with cisplatin, at 5 µM, stronger effect = higher value",-44.5%
same,inhibition,"[2]; BGB combo, at 5 µM",63.1%
same,inhibition,[2]; at 0.5 µM,21.8% (inactive)
same,inhibition,"[2]; cisplatin combo, at 5 µM",52.4%
same,inhibition,[2]; [17],26.6%
same,inhibition,[2]; [18],11.5%
same,inhibition,"[2]; single agent, at 5 µM",65.1%
same,inhibition,"[3]; BGB IC20 combo, at 0.005 µM",0.285%
same,inhibition,"[3]; BGB IC40 combo, at 0.005 µM",16.8%
same,inhibition,"[3]; BGB IC40 combo, at 0.05 µM",20.5%
same,inhibition,[3]; at 0.5 µM,-5.66% (inactive)
same,inhibition,"[3]; cisplatin combo, at 0.05 µM",20.5%
same,inhibition,"[3]; cisplatin combo, at 0.5 µM",-11.6%
same,inhibition,"[3]; cisplatin combo, at 5 µM",-5.67%
same,inhibition,"[3]; measured here: 5 uM single agent, at 5 µM",-12.3%
same,inhibition,[4]; at 0.5 µM,22% (inactive)
same,inhibition,[4]; [16],-11%
same,inhibition,[4]; [19],12.3%
same,inhibition,[4]; [20],12%
same,inhibition,[5]; at 0.5 µM,-1.62% (inactive)
same,inhibition,"[5]; measured here: with BGB IC20, at 0.5 µM",-18.6%
same,inhibition,"[5]; measured here: with BGB IC20, at 5 µM",74.3%
same,inhibition,"[5]; measured here: with cisplatin IC20, at 0.5 µM",-1.27%
same,inhibition,"[5]; measured here: with cisplatin IC20, at 5 µM",74.6%
same,inhibition,"[5]; single agent, at 5 µM",73.5%
same,inhibition,[6]; at 0.5 µM,-29.5% (inactive)
same,inhibition,"[6]; measured here: combination with BGB at IC20, at 0.5 µM",-33%
same,inhibition,"[6]; measured here: combination with cisplatin at IC20, at 0.5 µM",-19.4%
same,inhibition,[7]; at 0.5 µM,30.1% (inactive)
same,inhibition,"[7]; measured here: combo with BGB at IC20, at 0.5 µM",26.5%
same,inhibition,"[7]; measured here: combo with cisplatin at IC20, at 0.5 µM",26.8%
same,inhibition,[8]; at 0.5 µM,5.25% (inactive)
same,inhibition,"[8]; measured here: inhibition with BGB combination, at 0.05 µM",-16.1%
same,inhibition,"[8]; measured here: inhibition with cisplatin combination, at 0.05 µM",5.33%
same,inhibition,[9]; at 0.5 µM,-20.3% (inactive)
same,inhibition,[9]; [19],-23.3%
same,inhibition,[9]; [20],-7.2%
same,inhibition,[10]; at 0.5 µM,-16.4% (inactive)
same,inhibition,"[10]; measured here: BGB combination, at 0.5 µM",-18.4%
same,inhibition,"[10]; measured here: BGB combination, at 5 µM",-6.45%
same,inhibition,"[10]; measured here: cisplatin combination, at 0.5 µM",-23%
same,inhibition,"[10]; measured here: cisplatin combination, at 5 µM",8.95%
same,inhibition,"[11]; BGB combination, concentration series, at 5 µM",23.4%
same,inhibition,[11]; at 0.5 µM,3.85% (inactive)
same,inhibition,"[11]; cisplatin combination, concentration series, at 5 µM",29.3%
same,inhibition,[12],-9.68% (inactive)
same,inhibition,[12]; measured here: combo with BGB IC20,-8.02%
same,inhibition,[12]; measured here: combo with cisplatin IC20,-11.2%
same,inhibition,[13]; at 0.5 µM,6.42% (inactive)
same,inhibition,"[13]; cisplatin combination, at 0.5 µM",24.4%
same,inhibition,"[13]; cisplatin combination, at 5 µM",33.2%
same,inhibition,"[13]; measured here: BGB IC40 combination 0.05 uM, at 0.05 µM",4.47%
same,inhibition,"[13]; single agent, at 5 µM",25.9%
same,inhibition,[14]; at 0.5 µM,1.38% (inactive)
same,inhibition,"[14]; cisplatin combo, at 5 µM",4.72%
same,inhibition,"[14]; measured here: BGB IC40 combination, at 0.05 µM",-3.68%
same,inhibition,[14]; [19],2.71%
same,inhibition,"[14]; single agent, at 5 µM",8.59%
same,inhibition,[15]; at 0.5 µM,4.53% (inactive)
same,inhibition,[15]; [17],12.6%
same,inhibition,[15]; [18],0.492%
same,inhibition,"[15]; single agent, at 0.05 µM",-12.7%
same,inhibition,"[15]; single agent, at 5 µM",11.3%
